Compounds with a hit are over-represented: about 5.7% of the library has one in this group of screens.
Giardia killer: Giardia lamblia killing. Giardia lamblia trophozoite viability. activity change, % at 7.66 µM, hits read low. hit rate 0.15% among 340,000. AID 540267; in the data active means activity change below about -80%; inconclusive means between about -30% and that limit;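 further: parasites exposed to compound for two days anaerobically before the ATP read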
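Anaerobic 48 hrs incubation at 37 deg C of 100 trophozoites/well with test compounds; ATPLite 1-Step luminescence, 15-30 min RT, reports cellular ATP as viability.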
KB-V1 MDR tox: kills drug-selected multidrug resistant KB-V1 cells; Potency, µM (top dose mostly 46.1 µM), hits mostly cytotoxic; AID 1347076; KB-V1 MDR cells viability, CellTiter-Glo, 72 h; hit rate 3.4% among 400,000; further: potency means the concentration at half of the fitted maximal effect; nearly all actives have a fitted effect of over 60% in size
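Cytotoxicity toward P-gp-expressing KB-V1 cells was determined as loss of CellTiter-Glo luminescence after 72 h at 37 degrees C. Compounds were tested in quantitative HTS format across a concentration range, with curves fitted to normalized data.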
A549 tox: A549 cytotoxicity, counter-screen for Nrf2 inhibitors; A549 ARE-Fluc cells, CellTiter-Fluor viability, 18-24 h; AID 504648; Potency, µM (top dose mostly 46 µM), inactives show top-dose activity change, negative = cytotoxicity, usual class: inhibitors; hit rate 0.16% among 390,000; further: potency means the concentration at half of the fitted maximal effect
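A549 ARE-Fluc cells in 5% FBS OPTI-MEM, 5000 cells/well, rested 2 h then exposed to compounds in concentration-response for 18-24 h at 37 °C. Viability by CellTiter-Fluor fluorescence (Ex 405/Em 525) after 30 min; luciferase luminescence (BugLite, 15 min, RT) read afterwards.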
KB-3-1 tox: KB-3-1 parental cell cytotoxicity. KB-3-1 viability, CellTiter-Glo ATP luminescence, 72 h. Potency, µM (doses to about 46.1 µM), actives largely listed as cytotoxic. hit rate 1.4% among 400,000; further: potency means the concentration at half of the fitted maximal effect; nearly all actives have a fitted effect of over 60% in size
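Cells are dispensed, compounds pinned in, plates held at 37 °C for 72 h, then CellTiter-Glo is added and luminescence read after 10 minutes. Cell line: parental KB-3-1 in phenol-red-free DMEM, 10% FBS.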
PI4K2A block: PI4K2A (human) kinase inhibition; purified PI4K2A, ADP-Glo luminescence, 1 h; stronger effect = lower value; hit rate 0.13% among 420,000; activity change, negative = inhibition, % at 76.9 µM; Q9BTU6; in the data active means activity change below about -50%; inconclusive means mostly about -30% to -49%;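 further: -100% = wells without enzyme as full effect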
Target sequence (Q9BTU6 whole entry, looked up): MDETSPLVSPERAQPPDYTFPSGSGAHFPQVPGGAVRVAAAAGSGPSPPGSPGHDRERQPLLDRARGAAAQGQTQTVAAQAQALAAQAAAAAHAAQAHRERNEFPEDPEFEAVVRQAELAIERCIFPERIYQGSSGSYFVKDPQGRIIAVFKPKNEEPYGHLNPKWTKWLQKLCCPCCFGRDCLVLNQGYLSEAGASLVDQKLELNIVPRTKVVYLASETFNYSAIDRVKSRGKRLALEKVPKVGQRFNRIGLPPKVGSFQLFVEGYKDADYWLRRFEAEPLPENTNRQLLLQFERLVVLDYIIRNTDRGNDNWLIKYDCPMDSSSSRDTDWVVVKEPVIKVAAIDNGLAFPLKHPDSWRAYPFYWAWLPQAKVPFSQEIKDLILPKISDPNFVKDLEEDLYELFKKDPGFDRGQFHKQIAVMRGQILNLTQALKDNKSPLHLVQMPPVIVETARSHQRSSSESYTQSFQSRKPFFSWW
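PI4K2A activity was measured by ADP-Glo luminescence: enzyme (4 ug/mL stock) and phosphatidylinositol (1.2 mM stock) in Tris pH 7.5/MgCl2/EGTA/Triton X-100 buffer were reacted with ATP (300 microM stock) for one hour at ambient temperature.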
Nrf2 block: blocks Nrf2 signaling | A549 ARE-Fluc reporter, luciferase luminescence, 18-24 h | Potency, µM (top dose mostly 46 µM), for inactives: top-dose activity change, negative = inhibition, hits mostly inhibitors | hit rate 2.1% among 360,000 | AID 504444; further: potency means the concentration at half of the fitted maximal effect; nearly all actives have a fitted effect of over 60% in size
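Reporter: ARE-Fluc in A549. Exposure: 18-24 h, 37 °C, 5% CO2, 5% FBS OPTI-MEM. Readouts: fluorescent cytotoxicity (CellTiter-Fluor), then luminescent Nrf2 signal after BugLite.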
Active calls of the source: *; i = inactive; ? = inconclusive; . = no result shown. Unless noted, the call rests on the fitted dose curve; in most records, active means well fitted curve in the direction sought with a large enough effect; inconclusive means small, poorly fitted or top-dose-only effect, or another doubt; inactive means no such curve, though single readings can be large; an effect the other way counts as inactive or inconclusive. Unless noted, on the % scale 0 is the no-effect control and ±100 the full control effect.

SMILES	Giardia killer	KB-V1 MDR tox	A549 tox	KB-3-1 tox	PI4K2A block	Nrf2 block
Cc1c(-c2n[nH]c(=S)n2-c2ccc(C(F)(F)F)cc2)nnn1-c1ccccc1	-1	23µM*	1%	i	-1	-18%
COc1ccc(OC)c(/C=C/C(=O)Nc2ccc3c(c2)CCC3)c1	19	16µM*	-9%	i	-3	11%
COc1ccc(S(=O)(=O)N2CCC(C(=O)NCCOc3ccccc3F)CC2)cc1OC	26	23µM*	-9%	i	1	-21%
COC(=O)c1c(NC(=O)c2ccc(C)o2)sc2c1CCCCC2	-3	?	7%	i	0	?
CC1CCN(c2ccccc2NC(=S)NC(=O)c2ccco2)CC1	-13	18µM*	9%	i	4	5%
CCCN1C(=O)c2ccccc2NC1c1ccc(OC)c(COc2cccc(OC)c2)c1 (stereo not given)	?	i	-19%	?	.	?
CC(NC(=O)Nc1ccc(O)cc1)(C(F)(F)F)C(F)(F)F	19	i	-4%	i	-51*	-18%
CC(NC(c1ccccc1)c1ccccc1)C(=O)N1CCCc2ccccc21 (stereo not given)	24	13µM*	2%	18µM*	-2	-7%
Cn1c(=O)c2[nH]c(SCC(=O)NCCc3cccc(F)c3)nc2n(C)c1=O	.	.	.	.	-5	.
Cc1cc(C)c(S(=O)(=O)NCc2csc(-c3ccccc3)n2)c(C)c1	.	.	-2%	.	0	-21%
CC1(C)Cc2ccccc2C(N/N=C/c2ccc(Cl)cc2)=N1	-2	15µM*	4%	?	-2	?
O=C(Nc1ccc(S(=O)(=O)N2CCCCC2)cc1)c1ccc(F)cc1	-9	i	-8%	i	6	29µM*
CCCC(=O)NC(c1cccc([N+](=O)[O-])c1)c1ccc2cccnc2c1O (stereo not given)	.	?	.	9.2µM*	6	.
C[n+]1c2cc(N)ccc2cc2ccc(N)cc21 (tested in a mixture with another compound)	.	.	.	.	-26	.
COC(=O)[C@@]12OC[C@]34[C@H]([C@@H](O)[C@@H]1O)[C@@]1(C)C(=O)C(O[C@@H]5OC(CO)[C@@H](O)[C@@H](O)[C@@H]5O)=C[C@@H](C)[C@@H]1C[C@H]3OC(=O)[C@H](OC(=O)/C=C(\C)C(C)(C)OC(C)=O)[C@@H]24 (stereo not given in full)	?	i	?	?	-1	2.9µM*
COc1ccc(OC)c(C=C2CCc3ccccc3C2=O)c1	.	?	.	?	0	.
CCOc1ccc2c(c1)nc(SCC(=O)c1ccc(Br)s1)n2C	-19	18µM*	-17%	?	0	.
Cc1cc(Sc2ncnc(N)c2[N+](=O)[O-])ncn1	-14	?	-2%	4.6µM*	0	-7%
O=S(=O)(c1ccccc1)N1CCN(Cc2ccccc2)c2ccccc21	-6	18µM*	-1%	i	0	-17%
CCCCCn1c(N(C)Cc2ccccc2)nc2c1c(=O)[nH]c(=O)n2C	-7	i	-4%	i	1	?
Cc1ccc(Cc2cnc(NC(=O)c3ccc4c(c3)CC(c3ccccc3)OC4=O)s2)cc1 (stereo not given)	.	i	1%	i	-2	-25%
COC(=O)[C@]12C[C@H](CC(=O)N3CCCC3)C(=O)N(Cc3ccco3)C1=C[C@H](C(C)(C)C)O[C@@H]2C	.	.	.	.	2	.
O=C(c1ccccc1)N1CCC(Oc2cccnc2)CC1	.	.	.	.	1	.
Cc1ccc(S(=O)(=O)N2CCN(c3nc(-c4ncccn4)nc4ccccc34)CC2)cc1	7	.	2%	.	.	-3%
Nc1[nH]n2c(=O)cc(-c3ccccc3)nc2c1N=Nc1ccc(S(N)(=O)=O)cc1	9	i	-21%	i	1	?
SMILES	Giardia killer	KB-V1 MDR tox	A549 tox	KB-3-1 tox	PI4K2A block	Nrf2 block
CCn1c(NCc2ccccc2NS(=O)(=O)c2ccc(C)cc2)nc2ccccc21	-4	?	-2%	?	-2	?
CCCN1C(=O)/C(=C2/C=Cc3ccccc3N2CC)SC1=S	9	i	15µM*	i	0	-28%
CC1CCN(S(=O)(=O)c2cccc(C(=O)NCC3CCCO3)c2)CC1 (stereo not given)	13	i	2%	i	-2	13µM*
CC1(C)Cc2nc3sc4c(=O)n(Cc5ccccc5)cnc4c3cc2CS1	14	8.2µM*	1%	i	-3	-16%
Cn1nnnc1Sc1ncnc2scc(-c3ccccc3Cl)c12	12	i	-4%	?	-1	26µM*
O=C(Nc1ccc(Cl)c(Cl)c1)C1CCCN(c2nnc(-n3cccc3)s2)C1 (stereo not given)	.	.	.	.	-3	.
C[C@H]1[C@H](N(C)C)CC[C@@]23CCCN2C(=O)CCC[C@@H]13	.	.	.	.	-1	.
Cc1cc(S(=O)(=O)Nc2ccc(O)c(Sc3nc4ccccc4s3)c2)ccc1Cl	.	18µM*	-5%	?	-1	2%
c1ccc2nc(-c3cc4ccccc4s3)ccc2c1	.	i	.	i	.	.
CC(=O)N1CCc2c(sc3c2c(=O)n(CCc2ccccc2)c(=O)n3Cc2ccc(F)cc2)C1	.	?	-29%	?	-1	?
Cc1ccc(NC(=O)C2CCN(S(=O)(=O)c3ccc4c(c3)NC(=O)C(C)S4)CC2)c(Cl)c1 (stereo not given)	4	?	-17%	?	6	23µM*
C=C1[C@@H](O)[C@@H]2O[C@]3(CC[C@H](/C=C/[C@@H](C)[C@@H]4CC(C)=CC5(O[C@H](C[C@@](C)(O)C(=O)OC)CC[C@H]5O)O4)O3)CC[C@H]2O[C@@H]1[C@@H](O)C[C@H](C)[C@H]1OC2(CCCCO2)CC[C@H]1C (stereo not given in full)	5	18µM*	?	?	-2	0.092µM*
CCOc1ccc(NC(=O)CN(C)C(=O)CCCOc2ccc(Cl)c(C)c2)cc1OCC	-7	?	?	i	-6	21µM*
CC(C)COc1ccc(C(=O)Nc2cccc(-c3nc4ccccc4[nH]3)c2)cc1	.	.	-18%	.	-3	23µM*
COC(=O)C(NNc1ccccc1)(NC(=O)c1ccccc1F)C(F)(F)F (stereo not given)	-22	i	1%	i	1	?
O=S(=O)(CC1NCc2ccccc21)NCCc1ccccc1 (stereo not given)	.	.	.	.	-3	.
COC(=O)c1sc(NC(=O)CCCn2nc([N+](=O)[O-])cc2C)c(C(=O)OC)c1C	9	0.92µM*	4%	i	-9	-12%
CCn1c(=O)c(C(=O)NNS(=O)(=O)c2ccc(Cl)cc2)c(O)c2ccccc21	-9	15µM*	?	i	6	?
CC(=O)N1c2ccc(S(=O)(=O)NCC3CCC(C(=O)Nc4ccc(C)cc4)CC3)cc2CC1C (stereo not given)	.	.	-14%	.	2	?
COc1ccc(NC(=O)CCCNS(=O)(=O)c2ccc3[nH]c(=O)oc3c2)cc1OC	.	.	.	.	-1	.
C[C@H](CN1CCCC1)C(=O)c1ccc(C(F)(F)F)cc1	.	.	.	.	-1	.
COc1ccc(Cl)cc1NC(=O)CN1C(=O)COc2ccc(S(=O)(=O)NC3CCCC3)cc21	.	i	?	i	7	-3%
CC(C)N(c1ccccc1)c1ccc(NC(=O)C2CCCO2)cc1 (stereo not given)	-6	21µM*	0%	i	6	-32%

Source: PubChem BioAssay (National Center for Advancing Translational Sciences (NCATS))
